Laboratory results taken from the supplement of paper PMC4466140.

Legend:
Assay in all cases: SPOT peptide array binding signal intensity (averaged, normalized) (arbitrary units (background-subtracted, floor 0; scale differs between SH3 domains)); higher = stronger binding of the SH3 domain to the peptide
SpBzz1-D2 = molecular target: SpBzz1-D2
How it was run: (§1)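 GST-fused SH3 domains, from four yeast species, were produced in E. coli BL21(DE3) and captured on glutathione Sepharose. Membranes of cellulose carrying synthetic 15-mer peptides, in which cysteines had been replaced by serines, were exposed to each domain at 10 μg/ml overnight at 4°C in TBS-based blocking buffer. After anti-GST antibody, an HRP anti-mouse secondary and luminol, spots were imaged and quantified using Genespotter. Binding signal is normalized and background-subtracted spot intensity, averaged over replicates, in arbitrary units that differ between domains.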

SpCyk3 = molecular target: SpCyk3
How it was run: as §1

SpHof1 = molecular target: SpHof1
How it was run: as §1

SpHof1-2 = molecular target: SpHof1-2
How it was run: as §1

SpHof1-3 = molecular target: SpHof1-3
How it was run: as §1

SpHse1 = molecular target: SpHse1
How it was run: as §1

SpLsb1 = molecular target: SpLsb1
How it was run: as §1

SpLsb4 = molecular target: SpLsb4
How it was run: as §1

SpMyo1 = molecular target: SpMyo1
How it was run: as §1

SpNbp2 = molecular target: SpNbp2
How it was run: as §1

SpPex13 = molecular target: SpPex13
How it was run: as §1

SpRvs167 = molecular target: SpRvs167
How it was run: as §1

SpSla1-D1-D2 = molecular target: SpSla1-D1-D2
How it was run: as §1

SpSla1-D3 = molecular target: SpSla1-D3
How it was run: as §1

Measured: SPOT peptide array binding signal intensity

ATNVPVAPPPPPASL
339: SpMyo1
8.75: SpHse1
27.5: SpNbp2
≤ 0: all other assays above
